# Assay outcomes: PubChem, National Center for Advancing Translational Sciences (NCATS)
# HT1080 IDH1KD tx = qHTS for induction of synthetic lethality in tumor cells producing 2HG: qHTS for the HT-1080-IDH1KD cell line; 2% of 360,000 active; Potency, µM (doses to about 46.1 µM), without a hit: top-dose activity, negative = toxicity, actives largely listed as cytotoxic; AID 686971, 2013; HT-1080 IDH1 knockdown viability, ATP luminescence, 48 h;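 also: potency is read from the fitted curve at half-maximal effect; 0% = DMSO wells and -100% = cell-free medium wells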
#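 After a 2 h attachment period, IDH1KD HT-1080 cells took pin-transferred compound for 48 h at 37 °C; ATP-based luminescence after 10 min room-temperature reagent incubation reported viability.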
# DT40 TDP1 no CPT = qHTS for Inhibitors of human tyrosyl-DNA phosphodiesterase 1 (TDP1): qHTS in cells in absence of CPT | DT40 Tdp1-/- hTDP1 cells, no CPT, ATP luminescence, 48 h | Potency, µM (series often up to 46.2 µM), without a hit: at the highest dose activity change, negative = growth inhibition, actives largely listed as inhibitors | 15% of 420,000 active | AID 686978, 2013; also: potency is read from the fitted curve at half-maximal effect; nearly all actives have a fitted effect of over 55% in size
#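 Cells were dispensed at 400 per well, compounds added by pin tool, plates incubated ≥48 hr at 37 °C, then CellTiter-Glo added for 30 min at room temperature before luminescence reading. Line: DT40 Tdp1-/- complemented with hTDP1; camptothecin omitted.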
# IL-1B inflam inh = qHTS for Inhibitors of Inflammasome Signaling: IL-1-beta AlphaLISA Primary Screen; THP-1 LPS/ATP IL-1B secretion, AlphaLISA, 16 h; stronger effect = lower value; activity change, % at 57.5 µM; 4.7% of 360,000 active; AID 743279, 2014; in the data active = activity change below about -50%; inconclusive = mostly about -30% to -49%
#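 THP-1 cells pretreated 1 hr with compounds (up to 57.5 uM final), then stimulated with LPS (250 ng/mL final) plus ATP (1.25 mM final); secreted IL-1B measured by AlphaLISA after 16 hr, decreased signal indicating inhibition.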
# ALOX12 inh = Primary qHTS assay for inhibitors of human arachidonate 12S-lipoxygenase (ALOX12): Round 2. Polyunsaturated fatty acid lipoxygenase ALOX12 (Homo sapiens), P18054. AID 1671190, 2021. 1.1% of 580,000 active. Potency, µM (doses to about 108 µM), without a hit: at the highest dose activity change, negative = inhibition, usual class: inhibitors. purified 12hLO, xylenol orange hydroperoxide absorbance; also: potency is read from the fitted curve at half-maximal effect
# Target sequence (P18054 whole entry, looked up): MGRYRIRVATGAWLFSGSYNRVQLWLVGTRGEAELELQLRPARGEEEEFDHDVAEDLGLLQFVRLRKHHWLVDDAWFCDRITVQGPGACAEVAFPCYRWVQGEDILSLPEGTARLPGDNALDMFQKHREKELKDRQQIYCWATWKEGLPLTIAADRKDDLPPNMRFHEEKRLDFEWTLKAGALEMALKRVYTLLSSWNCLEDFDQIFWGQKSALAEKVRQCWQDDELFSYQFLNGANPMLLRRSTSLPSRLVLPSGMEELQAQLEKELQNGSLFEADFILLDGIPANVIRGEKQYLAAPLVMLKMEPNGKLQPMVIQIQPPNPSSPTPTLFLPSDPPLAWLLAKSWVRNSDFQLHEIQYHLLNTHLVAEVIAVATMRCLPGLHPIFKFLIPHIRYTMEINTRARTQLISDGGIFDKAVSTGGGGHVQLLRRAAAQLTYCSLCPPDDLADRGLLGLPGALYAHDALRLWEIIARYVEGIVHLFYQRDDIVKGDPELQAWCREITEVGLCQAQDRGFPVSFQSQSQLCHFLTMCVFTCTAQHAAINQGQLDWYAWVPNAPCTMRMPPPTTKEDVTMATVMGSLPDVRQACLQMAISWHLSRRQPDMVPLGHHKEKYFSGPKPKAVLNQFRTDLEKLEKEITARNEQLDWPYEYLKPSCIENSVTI
#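 Purified human 12hLO (150 nM final) in 25 mM Hepes, 0.01% Triton X-100, pH 7.0 was preincubated 15 min at room temperature with compound. Then 40 uM arachidonic acid was added, 30 min. Hydroperoxide was read by Fe-XO absorbance ratio 573/405 nm.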
# TDP1 cell CPT = qHTS for Inhibitors of human tyrosyl-DNA phosphodiesterase 1 (TDP1): qHTS in cells in presence of CPT; chicken DT40 Tdp1-/-;hTDP1 cells + 20 nM CPT, ATP luminescence, 48 h; Potency, µM (doses to about 46.2 µM), for inactives: top-dose activity change, negative = growth inhibition, most hits filed as inhibitors; 12% of 420,000 active; AID 686979, 2013; also: potency is read from the fitted curve at half-maximal effect; nearly all actives have a fitted effect of over 55% in size
#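 Chicken DT40 Tdp1-/- cells complemented with human TDP1, 400 cells/well, exposed to compounds plus 20 nM camptothecin for at least 48 h at 37 C; viability read as ATP content by CellTiter-Glo luminescence.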
# HT1080-NT tox = qHTS for induction of synthetic lethality in tumor cells producing 2HG: qHTS for the HT-1080-NT fibrosarcoma cell line; HT-1080-NT fibrosarcoma viability, CellTiter-Glo ATP luminescence, 48 h; Potency, µM (highest dose often 46.1 µM), for inactives: top-dose activity, negative = less viability, hits mostly cytotoxic; 1.6% of 360,000 active; AID 686970, 2013;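 also: NT is the 2HG producing partner of a matched IDH1 knockdown line; potency is read from the fitted curve at half-maximal effect; 0% = DMSO-treated cells and -100% = media-only wells without cells; nearly all actives have a fitted effect of over 55% in size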
#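 Toxicity toward the 2HG-producing NT line was scored as %Activity, normalised to DMSO and no-cell wells, from CellTiter-Glo luminescence after 48 hours' treatment.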
# Numbers without * were called inactive; ? = inconclusive; . = not tested or not shown; [ ] = remark or other dose. The entries come from a sample that favours hits as a whole. Unless noted, calls follow the shape of the dose curve; as a rule, active = well fitted curve in the direction sought with a large enough effect; inconclusive = small, poorly fitted or top-dose-only effect, or another doubt; inactive = no such curve, though single readings can be large; an effect the other way counts as inactive or inconclusive. Unless noted, % is scaled to controls: 0 for no effect and ±100 for the full control effect.
SMILES,HT1080 IDH1KD tx,DT40 TDP1 no CPT,IL-1B inflam inh,ALOX12 inh,TDP1 cell CPT,HT1080-NT tox
COc1ccc(/C=C2\N=C(SC)SC2=O)c(OC)c1,.,.,.,-25.5%,.,.
O=C(Nc1cc(=O)[nH]c2nc(C(F)(F)F)nn12)c1ccc(Cl)cc1Cl,.,.,.,25.1µM*,.,.
CCOc1cc(N2CCOCC2)c(OCC)cc1NC(=O)c1ccc(S(=O)(=O)N(C)C)cc1,11.0%,?,-14.4,5.7%,?,-12.0%
CC[n+]1ccc(/C=C2\Sc3ccccc3N2CCCS(=O)(=O)[O-])c2ccccc21,-6.7%,2.0%,57.7,?,1.4%,-15.6%
C[C@H](c1ccccc1)N1C[C@H](COCc2ccccc2)Oc2cc(N3CC[C@H](O)C3)ccc2S1(=O)=O,?,?,-4.5,-25.5%,?,?
O=C(Oc1ccc(OC(=O)C2CCC2)cc1)C1CCC1,-3.7%,23.1µM*,14.7,-1.5%,?,2.7%
O=C1C(c2cc(=O)c3ccccc3[nH]2)=C(O)c2ccccc21,-27.6%,?,?,-10.2%,?,-26.0%
COC(=O)C1=C(C)N=C2SC=C(CC(=O)N3CCCCC3C)N2C1c1cccc(OC)c1 (stereo unspecified),.,.,.,13.7%,.,.
Nc1ccc(N=Nc2ccccc2)c2ccccc12,-6.6%,2.6%,24.9,?,31.9%,3.2%
COc1ccc(/C=C/C(=O)/C=C/c2ccc(OC)cc2)cc1,.,.,.,-10.4%,.,.
Oc1cccc(C=Nc2cccc3ccccc23)c1O,23.1µM*,?,-59.3*,?,?,18.4µM*
C=CCOC(=O)C(C#N)c1nc2ccccc2nc1N1CCN(C(c2ccccc2)c2ccccc2)CC1 (stereo unspecified),.,.,.,7.9%,.,.
C=CCNCCCOc1ccc(C(C)(C)c2ccccc2)cc1,-6.6%,?,-89.3*,?,?,-5.6%
CC(C)(C)NC(=O)CSc1nc2ccc(Nc3nc(N4CCOCC4)nc(N4CCOCC4)n3)cc2s1,?,6.51µM*,-8.3,1.7%,13µM*,?
CSc1ccc(NS(=O)(=O)c2ccc(-n3cnnn3)cc2)cc1,-1.8%,20.6µM*,-6.1,0.0%,?,-2.5%
CCOC(=O)c1cn(CC2CC2)c2cc(F)c(F)cc2c1=O,-10.7%,-24.1%,-9.9,-0.2%,4.1%,-8.7%
Cc1ccc(-c2nn3c(C)nnc3c3ccccc23)cc1S(=O)(=O)NCC(C)O (stereo unspecified),.,-58.8%,.,-2.9%,?,.
CC(C)N(C(=O)COC(=O)c1cccc(S(=O)(=O)N2CC3(C)CC2CC(C)(C)C3)c1)C(C)C (stereo unspecified),-17.7%,?,-17.2,-40.9%,23.1µM*,-0.6%
COc1cccc(NC(=O)CSc2nnc3scc(-c4ccc(Cl)cc4)n23)c1,.,18.4µM*,.,-6.4%,?,.
COc1ccc(-c2ccc(C(=O)Nc3cc(OC)c(OC)c(OC)c3)c3occc23)c(C)c1,?,23.1µM*,-15.4,?,6.51µM*,-28.2%
CC(=O)CSc1nc2ccc(Nc3nc(N4CCOCC4)nc(N4CCOCC4)n3)cc2s1,?,?,-13.4,3.9%,?,-20.7%
Nc1ccccc1C(=O)NC(=O)Nc1ccc(Oc2ncc(Br)cn2)c(Cl)c1,?,0.0184µM*,28.6,-25.3%,0.0052µM*,?
CCOc1ccc(OCC)c(NC(=O)CN2CCN(c3cccc(C)c3C)CC2)c1,2.8%,23.1µM*,11.1,?,16.4µM*,7.5%
Cc1cccc(Nc2nc3ccccc3n3nnnc23)c1,-14.3%,?,31.0,-2.9%,-20.1%,-11.3%
CCOC(=O)c1c(C)[nH]c(C(=O)C(C)N(C)Cc2ccc(F)cc2)c1C (stereo unspecified),.,.,.,-14.0%,.,.
SMILES,HT1080 IDH1KD tx,DT40 TDP1 no CPT,IL-1B inflam inh,ALOX12 inh,TDP1 cell CPT,HT1080-NT tox
CCOc1ccc(-c2cc(NC(=O)Nc3cccc(C(C)=O)c3)c(C(=O)OC)s2)cc1,.,-10.2%,.,-7.4%,23.1µM*,.
COc1ccc(O)c(CN2CCC3(CC2)c2ccccc2[C@@H](NC(=O)c2cccc(F)c2)[C@@H]3OC)c1,.,16.4µM*,.,?,-6.1%[9.04 µM],.
COc1cccc(Cn2cc(C(=O)c3ccccc3)c(=O)c3cc4c(cc32)OCO4)c1,.,?,.,-1.7%,?,.
Cc1cc(NC(=O)NC(=O)c2ccccc2NC(=O)CN)ccc1Oc1ncc(Br)cn1,?,0.581µM*,-15.1,-2.0%,0.82µM*,0.517µM*
O=C(Nc1ccccc1C(=O)N1CCCC1)C1CC(=O)N(c2ccccc2)C1 (stereo unspecified),.,.,.,-2.7%,.,.
Cc1nc2ccccc2c(=O)n1NC(=O)c1ccccc1[N+](=O)[O-],6.5%,9.6%,64.8,-2.8%,20.4%,2.0%
CCOc1cc(/C=C\c2[nH]c(=O)[nH]c(=O)c2[N+](=O)[O-])ccc1OC(C)CC (stereo unspecified),?,-5.6%,-92.4*,7.7%,-19.1%,10µM*
CCc1ccc(C2c3c(-c4ccccc4O)n[nH]c3C(=O)N2Cc2ccncc2)cc1 (stereo unspecified),.,13µM*,.,-19.1%,14.6µM*,.
COC(=O)c1ccc2nc(C)cc(Nc3ccc(O)cc3)c2c1,.,14.6µM*,.,?,20.6µM*,.
CC1CN(S(=O)(=O)c2ccc(NC(=O)c3cc(-c4ccccc4O)n[nH]3)cc2)CC(C)O1 (stereo unspecified),?,?,-50.9*,?,20.6µM*,?
C=C1C=C(C(F)F)n2ncc(C(=O)NCc3ccc(Cl)cc3Cl)c2N1,.,15.8µM*,.,.,8.91µM*,.
O=S(=O)(NCCCCCNS(=O)(=O)c1ccccc1)c1ccccc1,-10.4%,25.9µM*,-18.6,-27.7%,?,-18.2%
CCn1c(=O)c2sccc2n(CC(=O)N(C)c2ccccc2)c1=O,.,.,.,6.5%,.,.
O=C1CCCN1CCc1cccc2ccccc12,12.2%,?,-1.3,0.8%,?,3.5%
COc1cccc(C(=O)Nc2ccccc2C(=O)N2CCCC2)c1,13.8%,-1.2%,9.2,-5.6%,4.4%,17.7%
Cc1ccc(-n2nc(C)c3c(C)c(CCC(=O)NCc4ccccc4Cl)c(C)nc32)cc1,.,?,.,?,16.4µM*,.
O=S(=O)(Nc1ccc(NS(=O)(=O)c2ccccc2)c2ccccc12)c1ccccc1,-20.7%,?,-4.6,-19.0%,-16.8%,-4.0%
CC(=O)Nc1cc(-c2ccccc2)nn1Cc1cccc(Cl)c1,.,-26.4%,.,?,-17.4%,.
CCOc1ccc(-c2cc(C(=O)NC(C)CC)c3ccccc3n2)cc1 (stereo unspecified),.,.,.,2.5%,.,.
CSc1ccccc1NC(=O)Nc1cccc(Cl)c1,2.0%,?,-1.2,?,15.8µM*,6.6%
